Reference: PubChem BioAssay (NCATS)
The source made the active and inactive calls. Unless noted, calls come from the whole dose curve; as a rule, active = well fitted curve in the direction sought with a large enough effect; inconclusive = small, poorly fitted or top-dose-only effect, or another doubt; inactive = no such curve, though single readings can be large; an effect the other way counts as inactive or inconclusive.

Target: Pyruvate kinase (Leishmania mexicana) (UniProt Q27686)
Assay: qHTS Validation Assay for Inhibitors of Leishmania Mexicana Pyruvate Kinase (AID 945);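 note: 0% = DMSO only neutral control wells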
Details: purified L. mexicana pyruvate kinase, enzyme activity, E451W mutant enzyme; series mostly up to 57.5 µM; activity change, negative = inhibition: at the top concentration
In short: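 Mutant LmPYK (E451W), 0.2 nM, plus 0.5 mM PEP and 0.1 mM ADP in 50 mM imidazole pH 7.2 containing 0.01% Tween 20 and 0.05% BSA. Incubated 1 h at room temperature; luminescence via PKLight, normalized to DMSO.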

Pyruvate kinase (Leishmania mexicana), sequence (Q27686 2-499 E452W): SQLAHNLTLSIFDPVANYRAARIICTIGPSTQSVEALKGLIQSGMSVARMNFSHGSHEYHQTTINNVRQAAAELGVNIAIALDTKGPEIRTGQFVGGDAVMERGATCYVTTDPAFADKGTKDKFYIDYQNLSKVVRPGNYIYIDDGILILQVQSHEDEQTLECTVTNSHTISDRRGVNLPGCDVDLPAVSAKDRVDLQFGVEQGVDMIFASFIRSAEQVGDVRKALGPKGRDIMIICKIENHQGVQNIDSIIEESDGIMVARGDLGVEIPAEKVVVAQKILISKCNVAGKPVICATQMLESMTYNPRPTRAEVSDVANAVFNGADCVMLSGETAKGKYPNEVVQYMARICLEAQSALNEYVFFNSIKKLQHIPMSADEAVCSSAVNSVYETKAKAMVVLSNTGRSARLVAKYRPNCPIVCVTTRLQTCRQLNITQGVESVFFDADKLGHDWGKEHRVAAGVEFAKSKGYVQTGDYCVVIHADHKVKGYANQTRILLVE

**Q.** `CN(C)CCCO[C@H]1[C@H]([C@H](O)CO)O[C@H]2OC(C)(C)O[C@@H]21` was tested. Which “activity change, negative = inhibition” value did it give?
**A.** The value was 20.4% (inactive).

**Q.** How did the “activity change, negative = inhibition” value turn out when `CCCCCCCCCC(=O)N[C@@H](CN1CCOCC1)[C@@H](O)c1ccccc1` was run?
**A.** Its value is -8.17% (inactive).

**Q.** Which “activity change, negative = inhibition” value does the source give for `CCCCCCCCCCCCCCCCCC(=O)NC[C@@H](COP(=O)([O-])OCC[N+](C)(C)C)OCC` here?
**A.** The value was 9.86% (inactive).

Target: Pyruvate kinase PKM (Homo sapiens) (UniProt P14618)
Assay: qHTS Assay for Activators of Human Muscle Pyruvate Kinase (AID 954; active = well fitted curve in the direction sought with a large enough effect, not every such curve was filed as active;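 note: 0% = uninhibited enzyme and -100% = no enzyme or full thiadiazolimine inhibition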)
Details: purified human muscle pyruvate kinase, luciferase-coupled luminescence, 1 h; series mostly up to 57.5 µM; activity change, negative = inhibition: at the top concentration
In short: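 Reaction: 0.1 nM purified PKM2 with 0.5 mM phosphoenolpyruvate and 0.1 mM ADP, room temperature, 1 h. Readout: luciferase-based ATP luminescence after stop reagent. Activators judged against a 0.3 nM enzyme column.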

Pyruvate kinase PKM (Homo sapiens), sequence (P14618 whole entry, looked up): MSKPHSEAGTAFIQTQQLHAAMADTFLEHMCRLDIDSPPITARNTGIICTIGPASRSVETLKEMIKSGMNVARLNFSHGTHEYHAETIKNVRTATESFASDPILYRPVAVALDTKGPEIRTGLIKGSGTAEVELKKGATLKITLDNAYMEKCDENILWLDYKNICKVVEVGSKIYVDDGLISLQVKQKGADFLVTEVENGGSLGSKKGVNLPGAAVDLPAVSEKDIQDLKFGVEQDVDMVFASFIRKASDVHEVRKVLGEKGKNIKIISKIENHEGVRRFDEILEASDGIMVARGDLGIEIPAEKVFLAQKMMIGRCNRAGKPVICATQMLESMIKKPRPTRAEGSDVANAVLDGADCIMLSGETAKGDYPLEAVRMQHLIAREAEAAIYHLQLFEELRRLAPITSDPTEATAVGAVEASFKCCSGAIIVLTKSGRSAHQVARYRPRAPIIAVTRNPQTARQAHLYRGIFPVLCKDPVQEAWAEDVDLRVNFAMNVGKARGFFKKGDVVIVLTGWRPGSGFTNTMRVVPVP

**Q.** For `CN(C)CCCO[C@H]1[C@H]([C@H](O)CO)O[C@H]2OC(C)(C)O[C@@H]21`, which “activity change, negative = inhibition” value is on record?
**A.** Its value is -24.8% (inactive).

**Q.** `CCCCCCCCCC(=O)N[C@@H](CN1CCOCC1)[C@@H](O)c1ccccc1` was tested. Which “activity change, negative = inhibition” value did it give?
**A.** Its value is -16.4% (inactive).

**Q.** How did the “activity change, negative = inhibition” value turn out when `CCCCCCCCCCCCCCCCCC(=O)NC[C@@H](COP(=O)([O-])OCC[N+](C)(C)C)OCC` was run?
**A.** The value was -11.9% (inactive).

Target: Alpha-galactosidase A (Homo sapiens) (UniProt P06280)
Assay: Counterscreen for Glucocerebrosidase Inhibitors: qHTS Assay for Human alpha-Galactosidase at pH 4.5 (AID 992); note: 0% is about no effect
Details: purified enzyme, fluorogenic substrate; series mostly up to 76.9 µM; activity change, negative = inhibition: at the top concentration
In short: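 Concentration-response curves (0.7 nM to 77 uM final) were modeled with the Hill equation to give AC50. Reactions: 2 nM enzyme, 80 uM fluorogenic alpha-galactoside, pH 4.5 citric acid buffer, 20 min, room temperature.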

Alpha-galactosidase A (Homo sapiens), sequence (P06280 whole entry, looked up): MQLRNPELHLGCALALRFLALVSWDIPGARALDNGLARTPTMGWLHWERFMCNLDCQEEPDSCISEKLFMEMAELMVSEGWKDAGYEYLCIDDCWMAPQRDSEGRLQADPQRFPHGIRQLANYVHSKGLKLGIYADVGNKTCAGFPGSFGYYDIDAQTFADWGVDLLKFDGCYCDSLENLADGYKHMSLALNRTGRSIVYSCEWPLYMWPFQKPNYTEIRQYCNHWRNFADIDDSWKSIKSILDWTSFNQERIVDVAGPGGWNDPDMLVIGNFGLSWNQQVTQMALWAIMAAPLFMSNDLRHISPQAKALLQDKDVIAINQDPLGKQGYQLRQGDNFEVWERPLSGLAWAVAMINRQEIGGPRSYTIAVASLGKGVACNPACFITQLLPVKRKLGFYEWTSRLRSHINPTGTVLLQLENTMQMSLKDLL

**Q.** With `CN(C)CCCO[C@H]1[C@H]([C@H](O)CO)O[C@H]2OC(C)(C)O[C@@H]21` as the molecule, how does the “activity change, negative = inhibition” value read?
**A.** The value was -0.842% (inactive).

**Q.** For `CCCCCCCCCC(=O)N[C@@H](CN1CCOCC1)[C@@H](O)c1ccccc1`, which “activity change, negative = inhibition” value is on record?
**A.** Its value is -6.59% (inactive).

**Q.** `CCCCCCCCCCCCCCCCCC(=O)NC[C@@H](COP(=O)([O-])OCC[N+](C)(C)C)OCC` was tested. Which “activity change, negative = inhibition” value did it give?
**A.** The value was -1.44% (inactive).

Target: alpha-glucosidase (Oryza sativa, rice) (UniProt Q653V4)
Assay: Counterscreen for Glucocerebrosidase Inhibitors: qHTS Assay for Rice alpha-Glucosidase at pH 5.0 (AID 997);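 note: 0% = full activity with enzyme and -100% = basal without enzyme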
Details: rice alpha-glucosidase enzyme activity; series mostly up to 76.9 µM; activity change, negative = inhibition: at the top concentration
In short: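 Rice alpha-glucosidase (4 nM final) with 400 uM 4-methylumbelliferyl-alpha-D-glucopyranoside in citrate buffer pH 5.0, 20 min at room temperature, stopped at pH 10; fluorescence 365/440 nm, compounds 0.7 nM–77 uM, AC50 from Hill fits.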

**Q.** Which “activity change, negative = inhibition” value does the source give for `CN(C)CCCO[C@H]1[C@H]([C@H](O)CO)O[C@H]2OC(C)(C)O[C@@H]21` here?
**A.** The value was -0.279% (inactive).

**Q.** How did the “activity change, negative = inhibition” value turn out when `CCCCCCCCCC(=O)N[C@@H](CN1CCOCC1)[C@@H](O)c1ccccc1` was run?
**A.** Its value is -4.67% (inactive).

**Q.** How did the “activity change, negative = inhibition” value turn out when `CCCCCCCCCCCCCCCCCC(=O)NC[C@@H](COP(=O)([O-])OCC[N+](C)(C)C)OCC` was run?
**A.** Its value is -6.89% (inactive).
